Only some compounds are listed: those with a hit (about 3.1% of all), similar ones and a draw of the others.
Beta cell apopt – beta cell apoptosis inhibition. 300,000 compounds, 0.8% hits. protection from apoptosis, % (no concentration beside the values). AID 435005. INS-1E cytokine-induced death, ATP luminescence, 48 h; percent of positive-control rescue, neutral wells zero;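 active means Every replicate reaches about 75%, or at least half do and their mean reaches it too, limit read from the data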;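 further: 0% = cytokine-treated negative control wells and 100% = positive control rescue; higher means more ATP so stronger rescue from cytokine killing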
SKKanGAS inh – blocks kanamycin growth of S. pyogenes SKKanGAS strain | BacTiter-Glo, 6 h | inhibition, % at 7.5 µM | 300,000 compounds, 1.3% hits | AID 1662;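 active means mean replicate score, as percent of positive control median, at least 50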;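 further: strain carries kanamycin resistance gene driven by streptokinase promoter and grows in 40 µg/ml kanamycin; loss of luminescence reflects streptokinase promoter inhibition or plain growth inhibition; 0% = median of DMSO wells and 100% = positive control at its reference dose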
PP1 counter – PP1-alpha (human) inhibition in PP5 counter-screen | AID 2235 | P62136 | purified PP1alpha, OMFP fluorescence | inhibition, % at 6.7 µM | 320,000 compounds, 0.9% hits;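 active means inhibition above the mean inhibition of all tested compounds plus 3 SD, computed separately for each screening campaign, cut at about 15% in these data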
CSC inhib – blocks cancer stem cells; inhibition, % at 7.5 µM; 300,000 compounds, 1.1% hits; cancer stem cell-like cells viability, luminescence; in the data active means inhibition above about 75%; tested in HMLE shEcad cells
PP5 primary – inhibitors of human protein phosphatase 5 (PP5) | AID 1987 | purified PP5c, OMFP substrate fluorescence | P53041 | inhibition, % at 6.7 µM | 320,000 compounds, 0.18% hits;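 active means inhibition above the campaign's mean inhibition across all tested compounds plus 3 SD, cut at about 9.5% in these data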;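 further: 0% = DMSO only and 100% = 100 µM cantharidin control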
Target sequence (P53041 whole entry, looked up): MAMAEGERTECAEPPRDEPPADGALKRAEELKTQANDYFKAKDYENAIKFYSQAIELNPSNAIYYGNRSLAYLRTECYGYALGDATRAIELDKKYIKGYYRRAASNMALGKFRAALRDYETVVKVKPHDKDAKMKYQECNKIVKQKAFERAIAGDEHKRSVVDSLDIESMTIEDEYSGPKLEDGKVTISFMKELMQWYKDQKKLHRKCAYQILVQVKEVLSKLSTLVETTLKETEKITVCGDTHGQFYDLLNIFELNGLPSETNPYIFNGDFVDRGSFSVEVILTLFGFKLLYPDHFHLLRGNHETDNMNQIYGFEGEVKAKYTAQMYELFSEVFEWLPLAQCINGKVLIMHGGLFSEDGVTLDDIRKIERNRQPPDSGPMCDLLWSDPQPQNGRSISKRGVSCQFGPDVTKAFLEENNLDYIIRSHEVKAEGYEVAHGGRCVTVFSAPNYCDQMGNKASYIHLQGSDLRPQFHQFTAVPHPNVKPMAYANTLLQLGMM
PP1 confirm – confirmation of human PP1 phosphatase inhibitors. shares compounds with PP1 counter. 1,900 compounds, 52% hits. purified PP1alpha, OMFP substrate fluorescence. AID 2358. inhibition, % at 6.7 µM;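 active means mean PP1 inhibition above a set limit taken from the earlier primary screen, cut at about 15% in these data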
PP5 inh counter – PP5 phosphatase inhibition, counter-screen for PP1 inhibitors. purified PP5c, OMFP fluorescence. shares compounds with PP1 counter. 1,900 compounds, 4% hits. inhibition, % at 6.7 µM. AID 2360;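 active means mean PP5 inhibition over triplicate wells above about 9.5% taken from the earlier PP1 screen, limit read from the data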
Numbers without * were called inactive; nt = no result given.

SMILES | Beta cell apopt | SKKanGAS inh | PP1 counter | CSC inhib | PP5 primary | PP1 confirm | PP5 inh counter
Cc1ccc(NC(=O)CCSc2nnc(C)s2)cc1 | nt | -2 | -5 | -3 | 0 | nt | nt
CC(Cc1ccsc1)NC(=O)CCc1nnc(COc2ccccc2)o1 (stereo not given) | 2 | -6 | -6 | -4 | -3 | nt | nt
COc1ccc(OCC(=O)N2c3ccccc3CC2C)c([N+](=O)[O-])c1 (stereo not given) | -5 | nt | nt | -9 | nt | nt | nt
CCOC(=O)c1sc(N2N=C(C)/C(=C\c3ccc(OCC(=O)OC)cc3)C2=O)nc1C | 2 | 4 | 24* | 4 | 1 | 8 | 1
O=C1CC(C(=O)Nc2ccc(Cl)c(Cl)c2)S/C(=N\N=C\c2ccco2)N1 (stereo not given) | 4 | 5 | 22* | 22 | -1 | 11 | -5
COc1ccc(Cc2nnc(NC(=O)Nc3ccc(F)cc3)s2)cc1 | nt | -3 | 22* | nt | 0 | 11 | -5
COc1ccc(/C=N/n2cnn(Cc3ccccc3Cl)c2=S)cc1OC | -9 | -3 | -2 | 4 | 2 | nt | nt
CCc1ccc2nc(NC(=O)Cn3cnc4ccccc4c3=O)sc2c1 | 5 | -8 | 26* | 5 | 2 | 29* | -3
C/C(=N\NC(=O)CSCc1ccccc1Cl)c1cc(O)ccc1O | -8 | 2 | -4 | 34 | 2 | nt | nt
CCOc1ccc(N=Nc2c(=O)[nH]n3c(=O)cc(C)[nH]c23)cc1 | 37 | 13 | 19* | -6 | 9 | 6 | -7
c1ccc(N(c2ccccc2)c2nc(-n3ccnc3)nc(-n3ccnc3)n2)cc1 | 8 | 12 | 50* | 20 | 1 | 50* | 0
COc1ccc(/C=N/NC(=O)c2ccc(NC(C)=O)cc2)cc1COc1ccc(F)cc1F | -16 | -4 | 22* | 2 | 1 | 12 | -2
Cc1c(NC(=S)N/N=C/c2ccc(O)cc2)c(=O)n(-c2ccccc2)n1C | nt | 0 | 1 | nt | 2 | nt | nt
O=C(Nc1nnc(-c2ccccc2)o1)c1nc2ccccc2s1 | nt | 92* | 25* | 35 | -1 | 28* | -8
CCn1c(COC(=O)CNC(=O)c2cc(OC)c(OC)c(OC)c2)nc2cc(S(=O)(=O)N(C)C)ccc21 | -7 | 31 | -7 | nt | 0 | nt | nt
CCOC(=O)c1sc(-c2cccc(C(F)(F)F)c2)nc1O | -14 | 1 | 18* | -14 | -2 | 17* | -3
CCOC(=O)c1sc(-c2ccc(Cl)cc2)nc1O | -3 | 20 | 25* | -2 | 1 | 18* | -3
NC(=O)c1cc(C(=O)c2ccccc2Cl)c[nH]1 | -5 | 2 | -5 | -10 | -2 | nt | nt
Cc1c(CC(=O)O)c(=O)oc2c(C)c3occ(-c4ccccc4)c3cc12 | -6 | 4 | -3 | -4 | 1 | nt | nt
O=C(O)c1ccc(N/N=C/c2ccc(OC(=O)c3cccc(Cl)c3)cc2)cc1 | 0 | 57* | 52* | 5 | 1 | 14 | -1
COc1ccc(C(=O)Nc2ccc(Cl)cc2C(=O)N2CCCC(C)C2)cc1 (stereo not given) | -2 | -3 | 60* | -7 | -1 | -1 | -1
O=C(COC(=O)CNC(=O)c1ccccc1F)Nc1ncc(Cl)cc1Cl | -6 | nt | -2 | nt | 3 | nt | nt
Cn1cc(CNCc2ccc(-n3cccn3)cc2)c(-c2ccccc2F)n1 | 3 | 1 | 1 | 2 | 3 | nt | nt
Cc1cc(O)c(-c2cc(C(=O)Nc3ccc(S(=O)(=O)N4CCOCC4)cc3)[nH]n2)cc1C | 4 | 13 | -1 | 71 | 5 | nt | nt
NC1=NC[C@H](CC2CCCCC2)N1CCc1cc(C(F)(F)F)cc(C(F)(F)F)c1 | 40 | 5 | 18* | 102* | 3 | -2 | 3
SMILES | Beta cell apopt | SKKanGAS inh | PP1 counter | CSC inhib | PP5 primary | PP1 confirm | PP5 inh counter
N#Cc1cccc(NC(=O)CSc2sc3c(O)cc(=O)[nH]c3c2C#N)c1 | 3 | 22 | 9 | 2 | 2 | nt | nt
CCn1cc(S(=O)(=O)NCCc2ccc(F)cc2)cn1 | 1 | -6 | -4 | -7 | 2 | nt | nt
COc1ccc(N=Nc2ccc(O)c3ncccc23)cc1 | 104* | 70* | 27* | 151* | 2 | 26* | -2
NC(=O)CC(NC(=O)Cc1ccc(Br)cc1)c1ccc(N2CCN(c3ccc(F)cc3)CC2)c([N+](=O)[O-])c1 (stereo not given) | -24 | 25 | 18* | 38 | 3 | 15 | 0
NS(=O)(=O)c1ccc(CCNC(=O)c2cnc(Cl)c(Cl)c2)cc1 | -4 | -3 | -7 | -5 | 0 | nt | nt
CCn1cc(C(=O)NCc2ccco2)c(=O)c2cc(F)c(N3CCN(C(=O)c4ccco4)CC3)cc21 | -1 | 25 | 18* | 4 | 2 | 8 | -5
CN(C)CCNC(=O)Nc1ccc(F)cc1F | -2 | 15 | 0 | -8 | 1 | nt | nt
Cc1cccc(N2CCN(S(=O)(=O)c3ccc4c(c3)CC(=O)N4C)CC2)c1C | -4 | -2 | 18* | 3 | 1 | 8 | 3
Cc1[nH]oc(=O)c1N=Nc1ccc2[nH]c(=O)[nH]c2c1 | -7 | 3 | 2 | -13 | 1 | nt | nt
O=c1cc(-c2ccccc2Cl)oc2c([N+](=O)[O-])c(O)cc(O)c12 | 9 | 26 | 2 | 1 | -2 | nt | nt
CCOc1ccc(S(=O)(=O)N(CC(=O)N/N=C/c2ccc(-c3ccc([N+](=O)[O-])cc3)o2)c2ccccc2)cc1 | -5 | 19 | 33* | 57 | 2 | 35* | 0
CCOC(=O)CN1C(=O)N[C@@H](c2ccco2)C(C(=O)OC)=C1C | 3 | 0 | 1 | -10 | 3 | nt | nt
O=C1/C(=C\c2ccc3c(c2)OCO3)CCC/C1=C/c1ccc2c(c1)OCO2 | 13 | 10 | 2 | 28 | 2 | nt | nt
CCOC(=O)N1CCN(c2ncnc3c2[nH]c2ccc(OC)cc23)CC1 | -2 | -1 | -1 | -2 | 3 | nt | nt

Screens from PubChem.
